PubChem BioAssay AID720706 (Broad Institute, 2013)
The whole screen tested about 350,000 compounds, of which about 5,500 (1.6%) were called active.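 Rule for the calls: active = significant combined selectivity score with lowered wild-type GFP, culture density cut under 30%, mutant RFP and density less affected; inactive = any of these conditions unmet.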 For the sample, actives were picked, then their nearest neighbours and some compounds at random.

Assay: reduced GFP signal of wild-type E. coli, primary screen, bacterial rRNA inhibitor project, GFP/RFP fluorescence, OD600, single point (AID 720706)
Settings: E. coli WT GFP vs humanized-ribosome RFP mutants, 24 h; GFP signal change (wild-type ribosome): stronger effect = lower value, DMSO median 0, no signal -100; OD600 change: measured here: OD600 growth, DMSO median 0, no signal -100; RFP signal change: measured here: RFP humanized mutant strains, DMSO median 0, no signal -100, concentration not given here
In the case of C[C@@H]1CN([C@H](C)CO)S(=O)(=O)c2ccc(-c3ccccc3)cc2O[C@@H]1CN(C)C(=O)CC1CC1, the GFP signal change (wild-type ribosome) is reported as -1.82% (inactive), the OD600 change is reported as -12.8% and the RFP signal change is reported as 1.01%. For C[C@H]1CCCCO[C@H](CN(C)CC2CCCCC2)[C@@H](C)CN([C@@H](C)CO)C(=O)c2cc(NS(=O)(=O)c3ccc(Cl)cc3)ccc2O1, the GFP signal change (wild-type ribosome) was -56.3% (inactive), the OD600 change was -77.3% and the RFP signal change was -17.5%. For CO[C@H]1CN(C)C(=O)c2ccc(NC(=O)c3ccccc3F)cc2OC[C@H](C)N(C(=O)c2ccccc2F)C[C@H]1C, the GFP signal change (wild-type ribosome) was -0.558% (inactive), the OD600 change was -1.65% and the RFP signal change was 0.417%. With C[C@H](CO)N1C[C@H](C)[C@@H](CN(C)Cc2ccc3c(c2)OCO3)OCCCC[C@H](C)Oc2ccc(NC(=O)Nc3ccc(C(F)(F)F)cc3)cc2C1=O the GFP signal change (wild-type ribosome) was 7.88% (inactive), the OD600 change was -5.08% and the RFP signal change was 3.82%. For COC(=O)c1c(C(=O)OC)c2n(c1C)CCS2, the GFP signal change (wild-type ribosome) was -22.3% (active), the OD600 change was -9.31% and the RFP signal change was -5.79%. In the case of CCNC(=O)[C@H]1[C@H](CO)[C@H]2Cn3c(cccc3=O)[C@H]2N1C(=O)C1CCCC1, the GFP signal change (wild-type ribosome) is reported as 4.25% (inactive), the OD600 change is reported as -2.66% and the RFP signal change is reported as -1.17%. In the case of Cc1ccc2sc(NNC(=O)c3ccc4c(c3)OCCO4)nc2c1C, the GFP signal change (wild-type ribosome) is reported as -7.09% (inactive), the OD600 change is reported as -13.5% and the RFP signal change is reported as 7.46%. With Cc1ccccc1-n1nnnc1SCCCC(=O)c1ccc(F)cc1 the GFP signal change (wild-type ribosome) was -23.1% (active), the OD600 change was -14.2% and the RFP signal change was -2.44%. In the case of O=C(NCC[C@@H]1CC[C@@H](NC(=O)c2ccccc2F)[C@H](CO)O1)c1ccc2c(c1)OCO2, the GFP signal change (wild-type ribosome) is reported as 0.211% (inactive), the OD600 change is reported as 0.175% and the RFP signal change is reported as -1.31%. In the case of CCN(CC)C(=O)c1nc[nH]c1C(=O)N(C)Cc1ccccc1, the GFP signal change (wild-type ribosome) is reported as 31.5% (inactive), the OD600 change is reported as 17.4% and the RFP signal change is reported as 2.93%. For O=S(=O)(N[C@@H]1CC[C@H](CCn2cc(C3(O)CCCC3)nn2)O[C@@H]1CO)c1ccc(Cl)cc1, the GFP signal change (wild-type ribosome) was 1% (inactive), the OD600 change was -3.78% and the RFP signal change was -2.53%. With O=[N+]([O-])c1cc(C(F)(F)F)ccc1NCCc1ccncc1 the GFP signal change (wild-type ribosome) was 1.68% (inactive), the OD600 change was 6.66% and the RFP signal change was -1.21%. With Cc1noc(C)c1S(=O)(=O)Nc1ccc2c(c1)CC(=O)N([C@@H](C)CO)C[C@H](C)[C@H](CN(C)C(=O)Nc1cccc3ccccc13)O2 the GFP signal change (wild-type ribosome) was -2.17% (inactive), the OD600 change was -1.79% and the RFP signal change was 1.2%. With COc1ccc(NC(=O)Nc2ccc3c(c2)CC(=O)N([C@H](C)CO)C[C@H](C)[C@H](CN(C)S(=O)(=O)c2ccccc2)O3)cc1 the GFP signal change (wild-type ribosome) was 0.245% (inactive), the OD600 change was -2.9% and the RFP signal change was 0.358%. With CC(CN1CCOCC1)OC(=O)c1ccc(C(C)(C)C)cc1 (stereo not drawn) the GFP signal change (wild-type ribosome) was -5.42% (inactive), the OD600 change was -0.13% and the RFP signal change was 2.33%. With C[C@H]1CCCCO[C@@H](CN(C)Cc2ccncc2)[C@@H](C)CN([C@@H](C)CO)C(=O)c2cc(NC(=O)Nc3ccc(F)cc3)ccc2O1 the GFP signal change (wild-type ribosome) was 1.44% (inactive), the OD600 change was 2.48% and the RFP signal change was -0.987%. In the case of COc1ccc(Br)cc1CN1CCN(C(=O)c2cccc(OC)c2OC)CC1, the GFP signal change (wild-type ribosome) is reported as -28.2% (active), the OD600 change is reported as -11.8% and the RFP signal change is reported as 1.29%. In the case of O=C([C@H]1[C@H](CO)[C@H]2Cn3c(ccc(-c4ccccc4)c3=O)[C@@H]1N2Cc1cccnc1)N1CCOCC1, the GFP signal change (wild-type ribosome) is reported as 5.29% (inactive), the OD600 change is reported as 5.22% and the RFP signal change is reported as 0.504%. For Cc1cc(N2CCN(C)CC2)nc2ccc(NC(=S)N3CCOCC3)cc12, the GFP signal change (wild-type ribosome) was 2.14% (inactive), the OD600 change was 1.93% and the RFP signal change was -1.37%. For C[C@H](NC(=O)N(C)C[C@@H]1OCc2ccccc2-c2ccccc2C(=O)N([C@H](C)CO)C[C@@H]1C)c1ccccc1, the GFP signal change (wild-type ribosome) was -0.824% (inactive), the OD600 change was 6% and the RFP signal change was -2.69%. For C[C@H]1CN([C@@H](C)CO)C(=O)c2cc(-c3ccncc3)cnc2O[C@@H]1CN(C)C(=O)C1CCCCC1, the GFP signal change (wild-type ribosome) was 0.821% (inactive), the OD600 change was 4.66% and the RFP signal change was -3.44%. For C/C=C/c1cccc(-c2nc(C(=O)NCCN3CCCC3)cc3c2[C@@H](CCO)N([S@](=O)C(C)(C)C)C3)c1, the GFP signal change (wild-type ribosome) was 6.3% (inactive), the OD600 change was -2.18% and the RFP signal change was -0.457%. For Cn1nc(-c2ccccc2)c2cc([N+](=O)[O-])ccc21, the GFP signal change (wild-type ribosome) was 0.085% (inactive), the OD600 change was 1.86% and the RFP signal change was -0.696%. In the case of Cc1ccccc1NC(=S)NC(=O)Cc1ccc(Cl)cc1, the GFP signal change (wild-type ribosome) is reported as -31.6% (active), the OD600 change is reported as -2.94% and the RFP signal change is reported as 1.01%. With COCC(=O)N1CC(=O)N2[C@H](C1)[C@H](c1ccc(C#CC3CCCCC3)cc1)[C@@H]2CO the GFP signal change (wild-type ribosome) was 2.23% (inactive), the OD600 change was 2.33% and the RFP signal change was 1.49%. For O=C(NCCS(=O)(=O)N1CCN(c2ccccc2)CC1)c1ccco1, the GFP signal change (wild-type ribosome) was -1.63% (inactive), the OD600 change was -7.54% and the RFP signal change was -1.71%. In the case of CN(C)c1ccc(/C=C/C(=O)c2ccc(O)cc2)cc1[N+](=O)[O-], the GFP signal change (wild-type ribosome) is reported as -22.5% (active), the OD600 change is reported as -13.8% and the RFP signal change is reported as 5.33%. In the case of O=C(/C=C\c1cn(-c2ccccc2)nc1-c1cccs1)N1CCOCC1, the GFP signal change (wild-type ribosome) is reported as -25.3% (active), the OD600 change is reported as -11.3% and the RFP signal change is reported as -10.9%. In the case of O=C(OCC(=O)c1c[nH]c2ccccc12)c1cccc(O)c1, the GFP signal change (wild-type ribosome) is reported as -42.8% (inactive), the OD600 change is reported as -45.1% and the RFP signal change is reported as -14.1%. For CN(C)CCn1c(=S)[nH]c2ccc(Cl)cc2c1=O, the GFP signal change (wild-type ribosome) was 5.19% (inactive), the OD600 change was 0.375% and the RFP signal change was 2.03%. For C[C@@H]1CCCCO[C@@H](CN(C)C(=O)c2ccccc2)[C@H](C)CN([C@@H](C)CO)C(=O)c2cc(NS(=O)(=O)c3cn(C)cn3)ccc2O1, the GFP signal change (wild-type ribosome) was 4.03% (inactive), the OD600 change was 4.12% and the RFP signal change was -1.99%. With C[C@@H]1CN([C@H](C)CO)C(=O)c2ccccc2-c2ccccc2CO[C@H]1CN(C)S(=O)(=O)c1ccsc1 the GFP signal change (wild-type ribosome) was -0.618% (inactive), the OD600 change was -1.1% and the RFP signal change was -2.79%. In the case of CCCN1C[C@H](C)[C@H](OC)CN(C)C(=O)c2cc(NC(=O)NC3CCCC3)ccc2OC[C@H]1C, the GFP signal change (wild-type ribosome) is reported as -0.637% (inactive), the OD600 change is reported as 8.41% and the RFP signal change is reported as 2.12%. With O=C1[C@H](Cc2ccc(C(F)(F)F)cc2)CCn2nncc2COC[C@@H]2CCCCN12 the GFP signal change (wild-type ribosome) was -1.75% (inactive), the OD600 change was -2.21% and the RFP signal change was -0.899%. In the case of Cc1cc2ccccn2c1C(=O)c1cccc(S(=O)(=O)N2CCOCC2)c1, the GFP signal change (wild-type ribosome) is reported as -23.1% (active), the OD600 change is reported as -17.5% and the RFP signal change is reported as 2.76%. With Cc1cccc(N2C(=O)SC(N(CC(=O)O)c3cccc(C)c3)C2=O)c1 (stereo not drawn) the GFP signal change (wild-type ribosome) was 2.86% (inactive), the OD600 change was 2.55% and the RFP signal change was 2.75%. In the case of CC(C)Cc1nnc(NC(=O)CCc2ccccc2)s1, the GFP signal change (wild-type ribosome) is reported as 2.89% (inactive), the OD600 change is reported as 0.415% and the RFP signal change is reported as 0.86%. With COc1ccc(NC(=O)N(C)C[C@@H]2Oc3ccc(NS(=O)(=O)c4ccc(Cl)cc4)cc3C(=O)N([C@H](C)CO)C[C@@H]2C)cc1 the GFP signal change (wild-type ribosome) was -1.87% (inactive), the OD600 change was -3.81% and the RFP signal change was 4.46%. With O=C(O)c1ccc(N/N=C/c2cn(-c3ccccc3)nc2-c2cccs2)cc1 the GFP signal change (wild-type ribosome) was -27.8% (active), the OD600 change was -18.5% and the RFP signal change was -5.29%. In the case of Cc1cc2ccccn2c1C(=O)c1cccc(F)c1, the GFP signal change (wild-type ribosome) is reported as -7.7% (inactive), the OD600 change is reported as -19.4% and the RFP signal change is reported as -0.345%. With CCCCn1c(-c2cccc(C)c2)nc2cc3[nH]c(=O)c(C(C)C)nc3cc21 the GFP signal change (wild-type ribosome) was -29.5% (inactive), the OD600 change was -62% and the RFP signal change was 13.5%.
